Reference: PubChem BioAssay (EPA / NIEHS)
The source made the active and inactive calls. Rule for the calls: active = hit-call score of the fitted dose curve at least 0.9, where 1 is the maximum; inactive = score below 0.9.

How the values were obtained:
Details in all cases: mRNA level, 48 h; actives raise or lower the signal
[1] = read-out: Insulin Like Growth Factor 1 (IGF1), IGF1 (gene 3479); assay: LTEA_HepaRG_IGF1: Life Technologies and Expression Analysis (LTEA) Assay for Insulin Like Growth Factor 1 (IGF1) using HepaRG (AID 2283506)
Summary of the method: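 qRT-PCR readout of IGF1 mRNA, normalized to three housekeeping genes, after 48 h chemical exposure of HepaRG cells. Concentrations: 8-point half-log series, top 100 uM, 0.5% DMSO vehicle. Gain or loss fitted against DMSO baseline.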

[2] = read-out: Intercellular Adhesion Molecule 1 (ICAM1), ICAM1 (gene 3383); assay: LTEA_HepaRG_ICAM1: Life Technologies and Expression Analysis (LTEA) Assay for Intercellular Adhesion Molecule 1 (ICAM1) using HepaRG (AID 2283507)
Summary of the method: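 Readout is qRT-PCR mRNA level, normalized to three housekeeping genes and fitted bidirectionally against 0.5% DMSO vehicle. Human HepaRG cultures received compound for 48 h, top concentration 100 uM with half-log dilutions.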

[3] = read-out: Insulin-like growth factor-binding protein 1 (IGFBP1), IGFBP1 (gene 3484); assay: LTEA_HepaRG_IGFBP1: Life Technologies and Expression Analysis (LTEA) Assay for Insulin-like growth factor-binding protein 1 (IGFBP1) using HepaRG (AID 2283508)
Summary of the method: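 Thawed HepaRG cells are plated for 48 h, switched to serum-free induction medium, then dosed in duplicate for another 48 h (100 uM top, half-log steps). Lysates in RLT go to qRT-PCR, and gain or loss of signal is fitted relative to vehicle.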

[4] = read-out: Interleukin 6 (IL6), IL6 (gene 3569); assay: LTEA_HepaRG_IL6: Life Technologies and Expression Analysis (LTEA) Assay for Interleukin 6 (IL6) using HepaRG (AID 2283509)
Summary of the method: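 Changes in IL6 mRNA, up or down relative to 0.5% DMSO controls, were derived from concentration-response curves in human HepaRG cells treated for 48 h at up to 100 uM, with ACTB, GAPDH and POLR2A as normalizers.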

[5] = read-out: Interleukin 6 Receptor (IL6R), IL6R (gene 3570); assay: LTEA_HepaRG_IL6R: Life Technologies and Expression Analysis (LTEA) Assay for Interleukin 6 Receptor (IL6R) using HepaRG (AID 2283510)
Summary of the method: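 HepaRG, 48 h exposure, 8-pt half-log series, top 100 uM, 0.5% DMSO vehicle, duplicates. Read-out: TaqMan qRT-PCR of IL6R transcript, housekeeping-gene normalized. Gain or loss fitted relative to DMSO baseline.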

[6] = read-out: Potassium channel subfamily K member 1 (KCNK1), KCNK1 (gene 3775); assay: LTEA_HepaRG_KCNK1: Life Technologies and Expression Analysis (LTEA) Assay for Potassium channel subfamily K member 1 (KCNK1) using HepaRG (AID 2283511)
Summary of the method: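 Human HepaRG cultures receive test chemicals for 48 h in 0.5% DMSO, top concentration 100 uM with half-log dilutions. Induction or suppression of KCNK1 mRNA relative to DMSO is derived by bidirectional fitting of qRT-PCR data.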

[7] = read-out: Keratin 19 (KRT19), KRT19 (gene 3880); assay: LTEA_HepaRG_KRT19: Life Technologies and Expression Analysis (LTEA) Assay for Keratin 19 (KRT19) using HepaRG (AID 2283512)
Summary of the method: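 KRT19 transcript levels, measured by Fluidigm qRT-PCR against three housekeeping genes, are fitted for gain or loss of signal relative to DMSO. Human HepaRG cells receive test chemicals (top 100 uM, half-log steps, 0.5% DMSO) for 48 hours.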

[8] = read-out: JUN Transcription Factor, JUN (gene 3725); assay: LTEA_HepaRG_JUN: Life Technologies and Expression Analysis (LTEA) Assay for JUN Transcription Factor using HepaRG (AID 2283513)
Summary of the method: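 HepaRG, 48 h exposure, 8-pt half-log series top 100 uM, 0.5% DMSO, duplicate. JUN mRNA by qRT-PCR (Fluidigm), housekeeping-normalized (ACTB/GAPDH/POLR2A); bidirectional curve fit vs DMSO baseline.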

[9] = read-out: Lipoprotein lipase (LPL), LPL (gene 4023); assay: LTEA_HepaRG_LPL: Life Technologies and Expression Analysis (LTEA) Assay for Lipoprotein lipase (LPL) using HepaRG (AID 2283515)
Summary of the method: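 Concentration-response testing used half-log steps from 100 uM in 0.5% DMSO on human HepaRG cells, 48 h, duplicate wells. Phenobarbital 1 mM served as induction control; LPL mRNA was normalized to ACTB, GAPDH, POLR2A.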

[10] = read-out: MicroRNA 122 (MIR122), gene 406906; assay: LTEA_HepaRG_MIR122: Life Technologies and Expression Analysis (LTEA) Assay for MicroRNA 122 (MIR122) using HepaRG (AID 2283516); note: the transcript read is the microRNA miR-122
Summary of the method: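 qRT-PCR read-out (TaqMan, Fluidigm array), normalized to three housekeeping genes; HepaRG cells dosed 48 h at 8 concentrations up to 100 uM in 0.5% DMSO, duplicate; gain or loss fitted against DMSO baseline.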

[11] = read-out: matrix metalloproteinase-10 (MMP10), MMP10 (gene 4319); assay: LTEA_HepaRG_MMP10: Life Technologies and Expression Analysis (LTEA) Assay for matrix metalloproteinase-10 (MMP10) using HepaRG (AID 2283517)
Summary of the method: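 In differentiated HepaRG cultures kept in 0.5% DMSO, test chemicals act for 48 h over an eight-point range with a top dose of 100 uM. Expression is then quantified by TaqMan RT-PCR against ACTB, GAPDH and POLR2A.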

[12] = read-out: MYC, MYC (gene 4609); assay: LTEA_HepaRG_MYC: Life Technologies and Expression Analysis (LTEA) Assay for MYC using HepaRG (AID 2283518)
Summary of the method: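 HepaRG, ~100,000 cells/well, collagen I; 48 h plating; serum-free induction medium; 48 h dosing, duplicate, 100 uM top, half-log, 0.5% DMSO; total RNA → qRT-PCR MYC; gain/loss fit vs DMSO.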

[13] = read-out: matrix metalloproteinase-3 (MMP3), MMP3 (gene 4314); assay: LTEA_HepaRG_MMP3: Life Technologies and Expression Analysis (LTEA) Assay for matrix metalloproteinase-3 (MMP3) using HepaRG (AID 2283519)
Summary of the method: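 Human liver HepaRG cultures received chemicals (top concentration 100 uM, 0.5% DMSO) for 48 h in duplicate. MMP3 mRNA induction or loss was then assessed via TaqMan qRT-PCR with housekeeping-gene normalisation.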

[14] = read-out: Paternally Expressed 10 (PEG10), PEG10 (gene 23089); assay: LTEA_HepaRG_PEG10: Life Technologies and Expression Analysis (LTEA) Assay for Paternally Expressed 10 (PEG10) using HepaRG (AID 2283520);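 for AC50: PEG10 transcript by qRT-PCR normalised to ACTB GAPDH and POLR2A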
Summary of the method: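 qRT-PCR read-out: PEG10 mRNA normalised to three housekeeping genes, fitted bidirectionally against 0.5% DMSO vehicle. HepaRG cells received test chemicals for 48 h in serum-free induction medium, 8 points, top 100 uM, half-log steps.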

[15] = read-out: Nuclear factor NF-kappa-B p105 subunit (Homo sapiens) (UniProt P19838); assay: LTEA_HepaRG_NFKB1: Life Technologies and Expression Analysis (LTEA) Assay for Nuclear Factor Kappa B Subunit 1 (NFKB1) using HepaRG (AID 2283521);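 note: TaqMan qRT-PCR transcript normalised to ACTB GAPDH and POLR2A housekeeping genes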
Summary of the method: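 Differentiated human HepaRG cells in serum-free induction medium with 0.5% DMSO were exposed for 48 h to eight half-log concentrations, top 100 uM, in duplicate. NFKB1 mRNA measured by Fluidigm TaqMan qRT-PCR, normalised to ACTB, GAPDH and POLR2A; bidirectional fit versus DMSO.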

[16] = read-out: Protein phosphatase 2A (PPP2R4), PTPA (gene 5524); assay: LTEA_HepaRG_PPP2R4: Life Technologies and Expression Analysis (LTEA) Assay for Protein phosphatase 2A (PPP2R4) using HepaRG (AID 2283522)
Summary of the method: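 HepaRG, 48 h exposure, 8-pt half-log series from 100 uM, 0.5% DMSO vehicle, duplicates. Readout: PPP2R4 mRNA, Fluidigm qRT-PCR, housekeeping-normalized. Bidirectional curve fit vs DMSO baseline.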

[17] = read-out: Phosphatase and tensin (PTEN), PTEN (gene 5728); assay: LTEA_HepaRG_PTEN: Life Technologies and Expression Analysis (LTEA) Assay for Phosphatase and tensin (PTEN) using HepaRG (AID 2283523)
Summary of the method: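 Expression of PTEN is quantified in the human liver line HepaRG following two days of dosing (top concentration 100 uM, half-log dilutions, 0.5% DMSO). Values derive from bidirectional curve fitting relative to DMSO controls.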

[18] = read-out: solute carrier (SLC22A1), SLC22A1 (gene 6580); assay: LTEA_HepaRG_SLC22A1: Life Technologies and Expression Analysis (LTEA) Assay for solute carrier (SLC22A1) using HepaRG (AID 2283524)
Summary of the method: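 Transcript induction or suppression of SLC22A1 in human HepaRG cultures is scored after 48 h chemical treatment, with DMSO (0.5%) as baseline for bidirectional fitting. Concentrations span eight half-log points topping at 100 uM.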

[19] = read-out: Pyruvate Dehydrogenase Kinase 4 (PDK4), PDK4 (gene 5166); assay: LTEA_HepaRG_PDK4: Life Technologies and Expression Analysis (LTEA) Assay for Pyruvate Dehydrogenase Kinase 4 (PDK4) using HepaRG (AID 2283525)
Summary of the method: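 Eight-point, half-log concentration series (max 100 uM, 0.5% DMSO) applied to differentiated HepaRG cells for 48 h in duplicate. Endpoint: PDK4 mRNA induction or repression by qRT-PCR against DMSO baseline.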

Measured: AC50

Nuclear factor NF-kappa-B p105 subunit (Homo sapiens), sequence (P19838 whole entry, looked up): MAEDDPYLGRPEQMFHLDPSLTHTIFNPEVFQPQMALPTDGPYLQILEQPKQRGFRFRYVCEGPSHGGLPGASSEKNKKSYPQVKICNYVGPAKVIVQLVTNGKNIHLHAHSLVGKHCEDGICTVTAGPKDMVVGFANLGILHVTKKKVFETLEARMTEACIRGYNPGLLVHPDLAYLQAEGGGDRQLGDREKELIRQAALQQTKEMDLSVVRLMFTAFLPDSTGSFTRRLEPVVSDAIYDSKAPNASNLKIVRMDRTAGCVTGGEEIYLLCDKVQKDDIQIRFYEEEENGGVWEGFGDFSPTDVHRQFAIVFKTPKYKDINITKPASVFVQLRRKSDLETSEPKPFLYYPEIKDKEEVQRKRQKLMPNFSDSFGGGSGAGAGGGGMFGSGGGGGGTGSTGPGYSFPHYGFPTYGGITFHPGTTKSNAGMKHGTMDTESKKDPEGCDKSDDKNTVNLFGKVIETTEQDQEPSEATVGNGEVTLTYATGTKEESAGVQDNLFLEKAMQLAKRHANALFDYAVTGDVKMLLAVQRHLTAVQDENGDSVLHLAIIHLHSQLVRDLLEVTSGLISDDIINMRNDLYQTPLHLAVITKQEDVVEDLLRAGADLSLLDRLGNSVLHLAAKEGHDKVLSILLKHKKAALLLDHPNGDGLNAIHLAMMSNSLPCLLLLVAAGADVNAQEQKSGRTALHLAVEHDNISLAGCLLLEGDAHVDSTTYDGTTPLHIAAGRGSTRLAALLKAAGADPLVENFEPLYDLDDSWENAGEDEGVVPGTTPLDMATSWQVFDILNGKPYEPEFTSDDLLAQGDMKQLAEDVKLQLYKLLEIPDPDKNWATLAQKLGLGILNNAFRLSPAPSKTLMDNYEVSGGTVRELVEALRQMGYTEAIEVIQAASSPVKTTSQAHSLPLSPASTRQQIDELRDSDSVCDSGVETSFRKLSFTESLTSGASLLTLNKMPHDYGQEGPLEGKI

C=CCC1=C(C)[C@@H](OC(=O)[C@@H]2[C@@H](C=C(C)C)C2(C)C)CC1=O
active: [1] 50 µM | [14] 22.6 µM | [18] 50 µM
inactive: [2] | [3] | [4] | [5] | [6] | [7] | [8] | [9] | [10] | [11] | [12] | [13] | [15] | [16] | [17] | [19]

Cc1cc(Cl)ccc1OCC(=O)O
active: [14] 9.94 µM | [19] 35.5 µM
inactive: [1] | [2] | [3] | [4] | [5] | [6] | [7] | [8] | [9] | [10] | [11] | [12] | [13] | [16] | [17] | [18]

CCCCNC(=O)n1c(NC(=O)OC)nc2ccccc21
inactive: [1] | [2] | [3] | [4] | [5] | [6] | [7] | [8] | [9] | [10] | [11] | [12] | [13] | [14] | [15] | [16] | [17] | [18] | [19]

COP(=S)(OC)Oc1nc(Cl)c(Cl)cc1Cl
inactive: [1] | [2] | [3] | [4] | [5] | [6] | [7] | [8] | [9] | [10] | [11] | [12] | [13] | [16] | [17] | [18] | [19]
active: [14] 69 µM

CON(C)C(=O)Nc1ccc(Cl)c(Cl)c1
active: [1] 50 µM | [3] 50 µM | [7] 48.5 µM | [9] 12.5 µM | [12] 78.6 µM | [14] 65.3 µM | [18] 50 µM
inactive: [2] | [4] | [5] | [6] | [8] | [10] | [11] | [13] | [15] | [16] | [17] | [19]
